High-throughput results as filed in PubChem.
HepG2 viability: qHTS for Inhibitors of TGF-b: Cytotox Counterscreen; HepG2 CAGA-GFP viability, ATP luminescence, 18 h; Potency, µM (doses to about 46.1 µM), for the others: at the top dose activity change, negative = cytotoxicity, actives largely listed as cytotoxic; 410,000 tested, 0.76% active; AID 588856, 2011
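HepG2 CAGA-GFP cells (1000/well, DMEM with 1% FBS) received compound, then TGF-beta at 500 pg/mL final, and were incubated 18 hours at 37 degrees C. Viability was read by CellTiter-Glo luminescence. Media-only wells were set as complete cell-killing and DMSO as no toxicity.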
Nrf2 activator: qHTS of Nrf2 Activators; AREc32 ARE-luciferase reporter (MCF7-derived line), luminescence, 24 h; AID 624171, 2012; 410,000 tested, 0.31% active; Potency, µM (doses to about 46.1 µM), for the others: at the top dose activation, usual class: activators; also: % of control where 0% means no effect; nearly all actives have a fitted effect of over 65% in size
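ARE-driven firefly luciferase activity in AREc32 cells measured after a 24 hr compound exposure at 37 deg C, using Steady-Glo reagent and a 30 min room-temperature hold.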
A549 viability: Nrf2 qHTS screen for inhibitors: counterscreen for cytotoxicity. 390,000 tested, 0.16% active. Potency, µM (titrated, usually from 46 µM), without a hit: at the highest dose activity change, negative = cytotoxicity, most hits filed as inhibitors. AID 504648, 2011. A549 ARE-Fluc cells, CellTiter-Fluor viability, 18-24 h; also: % is scaled to controls: 0 for no effect and ±100 for the full control effect
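A549 ARE_Fluc cells in 5% FBS OPTI-MEM were exposed to compounds in concentration-response for 18-24 h at 37 deg C. Viability was read by CellTiter-Fluor fluorescence (Ex 405/Em 525) after 30 min, before the luciferase read.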
Nrf2 inh: Nrf2 qHTS screen for inhibitors; A549 ARE-Fluc reporter, luciferase luminescence, 18-24 h; Potency, µM (series often up to 46 µM), for the others: top-dose activity change, negative = inhibition, usual class: inhibitors; 360,000 tested, 2.1% active; AID 504444, 2011; also: % is scaled to controls: 0 for no effect and ±100 for the full control effect; nearly all actives have a fitted effect of over 60% in size
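Nrf2 function is reported as luminescence of an ARE-controlled luciferase in A549 cells. Compounds were tested at several concentrations, and a CellTiter-Fluor read on the same wells flagged cytotoxicity.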
TGFb inhibitor: qHTS for Inhibitors of TGF-b. Potency, µM (top dose mostly 46.1 µM), for inactives: at the top dose activity, negative = inhibition, actives largely listed as inhibitors. HepG2 CAGA-GFP TGF-b/SMAD3 reporter, GFP fluorescence, 18 h; TGF-beta stimulated, 500 pg/mL final. 410,000 tested, 1.2% active; also: % is scaled to controls: 0 for no effect and ±100 for the full control effect; nearly all actives have a fitted effect of over 65% in size
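Smad-responsive CAGA-GFP expression was quantified in HEPG2 cells exposed to compounds and 500 pg/mL final TGF-beta for 18 h at 37 degrees C; unstimulated wells defined full inhibition.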
The depositor's hits bear a star; ? = inconclusive; nt = no result shown; ! = not confirmed by another sample; [ ] = dose if it differs, or a comment. Compounds with a hit are over-represented: about 3.6% of the library has one in this group of screens. Calls follow the shape of the dose curve; as a rule, active = well fitted curve in the direction sought with a large enough effect; inconclusive = small, poorly fitted or top-dose-only effect, or another doubt; inactive = no such curve, though single readings can be large; an effect the other way counts as inactive or inconclusive. Potency is read from the fitted curve at half-maximal effect.

SMILES	HepG2 viability	Nrf2 activator	A549 viability	Nrf2 inh	TGFb inhibitor
CC(=O)N1CCc2c(sc3c2c(=O)n(CCc2ccccc2)c(=O)n3Cc2ccccc2C)C1	-45%	0%	-29%	18µM*	?
CNS(=O)(=O)c1cccc(C(=O)OCC(=O)c2ccc3c(c2)OCCO3)c1	-1%	0%	-8%	21µM*	-5%
CN1CCN(C2Cc3ccccc3Sc3ccc(Cl)cc32)CC1 (stereo unspecified)	-44%	-1%	-9%	-1%	-12%
O=C(NCc1ccc2c(c1)OCO2)C(=O)NCC1OCCN1S(=O)(=O)c1ccc(Cl)cc1 (stereo unspecified)	-7%	0%	-5%	26µM*	-13%
C[C@]12c3[nH]c4cc(-c5ccco5)ccc4c3CCN1C(=O)[C@@H](CC(=O)NCC13CC4CC(CC(C4)C1)C3)C[C@@H]2C(=O)N1CCCCC1	-40%	-1%	-27%	?	?
OC(CNCc1ccco1)Cn1c2ccccc2c2ccccc21 (stereo unspecified)	18µM*	8%	?	?	?
O=c1oc2ccccc2cc1-c1nc(-c2ccccc2)no1	0%	4%	13%	?	0%
O=C(NC(=S)N(CCc1ccccc1)CCc1ccccc1)c1ccco1	-13%	?	-20%	18µM*	?
COCCn1c(=O)[nH]c(=O)c2cc(C(=O)c3cc(Cl)ccc3O)cnc21	-23%	0%	1%	1%	6%
O=C(N/N=C/c1ccc(Cl)cc1Cl)c1ccncc1	-19%	0%	-1%	1%	-10%
COc1ccc2c(c1)C[C@]1(C)c3ccccc3C(=O)N(Cc3ccccc3)[C@H]21	-16%	4%	-2%	-16%	11µM*
COc1cccc(NS(=O)(=O)c2ccc3c(c2)[C@H]2C=CC[C@H]2[C@@H](c2ccccc2Cl)N3)c1	-50%	-2%	-19%	21µM*	11µM*
COc1cccc(Nc2nc(C(N)Cc3ccccc3)cs2)n1 (stereo unspecified)	-95%	-1%	nt	nt	11µM*
Cc1cccc(Cn2c(SCc3ccc(C(=O)NCCc4ccccc4)cc3)nc3ccncc32)c1	-52%	0%	-26%	?	7.9µM*
COc1ccc(NC(=O)COC(=O)c2c3c(nc4ccccc24)CCCC3)cc1Cl	-4%	-1%	?	23µM*	?
CCc1nc2ccc(C(=O)NCCc3ccccn3)cn2c1N(C)Cc1nccs1	-4%	1%	nt	nt	34%
Cc1cccc(CNc2ncnc3ccc(-c4ccoc4)cc23)c1	-33%	-1%	-16%	18µM*	?
Cc1cccc2cc(-c3ccccc3)c(-c3ccccc3)c[n+]12	-13%	0%	-10%	23µM*	?
CCCCC[C@H]1CN(Cc2ccccc2)C(=O)[C@@H]1CC(=O)NCc1ccccc1	14µM*!	1%	-1%	-19%	18µM*
Cc1cc(C)c2nc(N(Cc3cccnc3)C(=O)CCS(=O)(=O)c3ccccc3)sc2c1	1%	?	-1%	-10%	?
CCCc1cnc(N2CCN(S(C)(=O)=O)CC2)nc1	12%	5%	?	-7%	5%
Cc1[nH][nH]c(=O)c1C(c1ccc(-c2ccc(C(=O)O)cc2)o1)c1c(C)[nH][nH]c1=O	-20%	5%	-10%	-25%	-15%
O=c1oc2ccccc2c(Nc2ccc(Cl)cc2)c1[N+](=O)[O-]	-25%	14%	-4%	16µM*	?
O=C(Nc1ccccc1)C1(c2ccccc2)CC1(Cl)Cl (stereo unspecified)	0%	0%	-9%	-16%	-14%
O=C(CCCC(=O)c1ccc(O)cc1)c1ccc(O)cc1	-1%	0%	-3%	?	1%
SMILES	HepG2 viability	Nrf2 activator	A549 viability	Nrf2 inh	TGFb inhibitor
COc1ccc(OCCn2c(C(C)Oc3ccccc3)nc3ccccc32)cc1 (stereo unspecified)	-38%	4%	-1%	?	13µM*
COc1ccc(NC(=O)c2cccc([N+](=O)[O-])c2)cc1	0%	6%	-10%	?	-6%
CC(=O)c1sc(NC(=O)C=C(C)C)nc1C	-25%	3%	nt	?	-3%
Cc1cccc2cccnc12	-20%	0%	-1%	?	-15%
Cc1cc(C)cc(NC(=S)NCc2cccs2)c1	-48%	3%	?	23µM*	?
COc1ccccc1CN1C[C@@H]2C[C@@H](c3ccc(C)cc3)N3CCC[C@@]23C1=O	-15%	0%	9%	5%	?
C=CCNC(=S)N/N=C/c1ccc(C)cc1C	29%	14%	-3%	18µM*	?
Cc1c(C(c2ccc(O)cc2)c2c(C)n(C)n(-c3ccccc3)c2=O)c(=O)n(-c2ccccc2)n1C	-7%	0%	-13%	-9%	-9%
COc1cccc(NC(=O)C2(C)CCN2C(=O)C2CCCCC2)c1 (stereo unspecified)	-8%	4%	nt	nt	-5%
COc1ccc2cc(-c3cc(C(=O)OCC(=O)NC4CCS(=O)(=O)C4)c4ccccc4n3)ccc2c1 (stereo unspecified)	-14%	0%	3%	12µM*	?
CC1(C)Cc2c(c(N3CCOCC3)nc3snc(Br)c23)CO1	-8%	4%	0%	?	-4%
CCC[C@H](CN[C@@H](CNC)[C@H](C)CC)NCCc1cc(C(F)(F)F)cc(C(F)(F)F)c1	22µM*	-5%	-12%	0%	16µM*
COc1cccc(/C(C)=N/NC(=O)c2cc(-c3cccnc3)nc3ccccc23)c1	-15%	4%	-6%	21µM*	-6%
O=C(NCc1nc2ccccc2[nH]1)C1=C[C@@H](c2ccc(Br)cc2)C[C@@H](OCc2ccc(CO)cc2)O1	-57%	6%	-19%	?	13µM*
O=C(NC(c1ccc(-c2ccccc2)cc1)c1cnccn1)C1CCN(Cc2ccc(Oc3ccccc3)cc2)CC1 (stereo unspecified)	-62%	0%	nt	nt	?
COc1cc2c(cc1OC)[C@@H](NC(=O)CCc1ccccc1)[C@H](O)C2	3%	0%	3%	-4%	-4%
CCn1c(/C=C/c2c[nH]c3ccccc23)nc2ccccc2c1=O	-28%	8%	1%	?	-4%
COC(=O)c1ccc2c(c1)N(C)S(=O)(=O)c1cnc(SCC(=O)C(C)(C)C)nc1-2	-10%	1%	0%	0%	16%
Cc1ccccc1NC(=O)c1c2c(nc3ccccc13)C(=O)N(C1CCCCC1)C2	-12%	6%	-3%	27%	4%
